In the library only some 12% were active in any assay of this set; here they are far more common.
ROMK primary: modulates human ROMK potassium channel activity | P48048 | Tet-inducible ROMK, thallium flux fluorescence; actives lie on both sides | B-score at 10 µM | actives 2% (n = 130,000);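 active = signal ratio slope over the read window, or its plate-corrected B-score, at least 3 SD from the plate mean, either direction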;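 note: B-score of the F/F0 ratio slope over 7 to 12 s after thallium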
Target sequence (P48048 whole entry, looked up): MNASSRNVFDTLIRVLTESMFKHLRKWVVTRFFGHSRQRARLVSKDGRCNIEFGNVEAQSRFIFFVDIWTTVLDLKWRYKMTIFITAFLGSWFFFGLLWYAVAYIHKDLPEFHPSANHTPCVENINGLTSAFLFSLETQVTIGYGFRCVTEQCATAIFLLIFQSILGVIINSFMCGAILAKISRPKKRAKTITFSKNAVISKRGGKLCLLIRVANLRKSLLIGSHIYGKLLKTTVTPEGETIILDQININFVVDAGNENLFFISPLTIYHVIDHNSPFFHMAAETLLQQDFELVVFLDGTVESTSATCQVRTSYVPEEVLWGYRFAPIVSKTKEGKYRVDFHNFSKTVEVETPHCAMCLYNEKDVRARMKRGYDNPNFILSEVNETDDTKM
Cl transport mod: KCC2 (human) Cl- transport modulation; Q9H2X9; KCC2 cells, thallium flux FluoZin-2 fluorescence; B-score of Tl+ flux slope (higher = more flux/activation; lower = inhibition) at 10 µM; actives 2.2% (n = 190,000); AID 1456;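 active = thallium flux slope and its plate-corrected score both differing from the plate sample mean at a set confidence after two filtering rounds, in either direction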;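 note: slope of fluorescence scaled to starting intensity during 10 to 20 s after thallium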
WT yeast gro inh: growth inhibition of WT yeast, mitochondrial fusion screen; mitochondrial fusion phenotypic screen, WT strain; inhibition, % at 10 µM; actives 2.1% (n = 190,000); AID 1362; in the data active = inhibition above about 58%; tested in S. cerevisiae
L major viab: Leishmania major promastigote growth inhibition; Leishmania major promastigotes, resazurin fluorescence viability; inhibition, % at 10 µM; actives 9% (n = 200,000); in the data active = inhibition above about 50%;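 note: promastigotes grown with compound for 44 hours at 28 °C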
m-calpain inh: inhibitors of pig calpain II. purified calpain II, fluorogenic peptide substrate, 30 min. inhibition, % at 16 µM. actives 0.37% (n = 220,000). AID 1236;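 active = inhibition above about 50%, limit read from the data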
KCC2 secondary: confirmation of human KCC2 transport modulators; shares compounds with Cl transport mod; HEK293-KCC2, thallium flux, FluoZin2 fluorescence; active compounds read high; normalised thallium flux (F/F0 slope) at 10 µM; actives 15% (n = 3,700); AID 1713;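 active = thallium flux slope above the same plate's solvent-only control mean plus 3 SD; inconclusive = the two replicate wells disagree; inactive = no significant difference from solvent-only control wells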
KCC2 bumet counter: thallium flux despite bumetanide block in KCC2 cells, secondary assay 3. HEK293-KCC2 + bumetanide/ouabain, thallium flux FluoZin2; active compounds read high. actives 49% (n = 3,700). normalized thallium flux at 10 µM. shares compounds with Cl transport mod;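 active = thallium entry rate above the same plate's blocked-transporter control wells by more than 3 SD; inconclusive = the two repeat wells disagree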;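 note: raw slope of fluorescence over initial fluorescence between 10 and 20 s after thallium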
KCC2 sec2: KCC2 (human) modulation, second secondary assay; HEK293-KCC2, thallium flux FluoZin2 fluorescence; actives lie on both sides; F/F0 rise rate, 10–20 s post-thallium; AID 1715; actives 23% (n = 3,700); normalized thallium flux at 10 µM; shares compounds with Cl transport mod;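 active = thallium flux slope more than 3 SD above or below the plate's solvent-only control mean, mostly below; inconclusive = the two repeat wells disagreed; inactive = no significant shift from solvent-only controls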;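 note: raw slope with 0.1% DMSO as baseline and bumetanide as block control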
HEK counter1: counter-screen for KCC2 modulators: effect in parental HEK293 cells; shares compounds with Cl transport mod; thallium flux FluoZin2, ouabain; baseline-ratio fluorescence slope, 10–20 s after thallium; thallium flux rate (normalised fluorescence) at 10 µM; actives 46% (n = 3,700); AID 1716;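 active = thallium flux rate significantly above the same plate's solvent-only control wells, beyond their mean plus 3 SD; inconclusive = the two replicate wells gave conflicting results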
KCC2 ouabain: modulates human KCC2 on retest with ouabain | shares compounds with Cl transport mod | HEK293-KCC2, thallium flux FluoZin2 fluorescence; bidirectional: low = inhibitor, high = activator | raw Tl+ flux slope (below DMSO = inhibition, above = activation) at 10 µM | actives 48% (n = 3,700) | AID 1717;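 active = thallium flux slope beyond 3 SD from same-plate DMSO control mean in most replicates, usually higher, sometimes lower; inconclusive = repeat tests gave conflicting results; inactive = no significant difference from controls in most replicates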;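 note: slope of initial-normalized fluorescence between seconds 10 and 20 after thallium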
HEK293 Tl flux2: parental HEK flux effect, counter-screen 2; shares compounds with Cl transport mod; HEK293 parental, thallium flux FluoZin-2 fluorescence slope; thallium flux slope at 10 µM; actives 33% (n = 3,700);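 active = thallium flux slope above the same plate's solvent-control mean plus 3 SD in both duplicate wells; inconclusive = duplicate wells that disagreed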;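 note: run without ouabain in cells lacking the KCC2 cotransporter; slope of fluorescence scaled to its starting value between 10 and 20 s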
Numbers without * were called inactive; ? = inconclusive; · = no result shown.

SMILES | ROMK primary | Cl transport mod | WT yeast gro inh | L major viab | m-calpain inh | KCC2 secondary | KCC2 bumet counter | KCC2 sec2 | HEK counter1 | KCC2 ouabain | HEK293 Tl flux2
c1ccc(CSC2=NNC(c3ccccn3)S2)cc1 (centres undefined) | 0.38 | 28* | · | · | 10 | ? | 0.026* | ? | 0.015* | 0.025* | 0.018*
Cc1ccc(S(=O)(=O)NCC(=O)NCC(=O)OCC(=O)N2CC(=O)Nc3ccccc32)cc1C | -0.8 | 1.2 | -4 | -11 | 6 | · | · | · | · | · | ·
Cc1ccc(-c2cc(Cc3ccccn3)c(=O)[nH]n2)cc1 | 0.0033 | -1.8 | · | · | -8 | 0.012 | 0.0086* | 0.032 | 0.0071 | 0.021 | 0.011
Cc1ccc(C(=O)Nc2nc(-c3ccccn3)cs2)o1 | · | 0.5 | · | · | -28 | · | · | · | · | · | ·
COc1cccc(CN(C)C(=O)c2cc(COc3ccc4ncccc4c3)on2)c1 | -1.3 | · | 4 | 16 | 24 | 0.0071 | 0.0036 | 0.025* | ? | 0.014* | 0.0099
Fc1ccc(CCNC(=S)Nc2ccc(F)cc2)cc1 | · | -2.8 | 19 | 21 | -12 | · | · | · | · | · | ·
CCOC(=O)CSc1nc(N2CCOCC2)c2c(c1C#N)CC(C)(C)N(C)C2 | · | -0.82 | -3 | 3 | -55 | · | · | · | · | · | ·
O=C(c1cc2n(n1)C(C(F)(F)F)CC(c1ccco1)N2)N1CCN(c2ccccn2)CC1 (centres undefined) | -0.32 | -0.53 | 12 | -1 | 6 | · | · | · | · | · | ·
Cc1cccc(-c2nc(=S)c3c(n2Cc2ccco2)CCCC3)c1 | 0.01 | 21* | 7 | 12 | 2 | 0.0064 | 0.021* | 0.032 | 0.018* | 0.032* | 0.015*
CCN(CC)c1ncnnc1-c1ccccc1 | -0.65 | 0.23 | -13 | 3 | -11 | · | · | · | · | · | ·
Cc1ccc(-c2cc(C(F)F)n3ncc(C(=O)Nc4c(C)nn(Cc5c(Cl)cccc5Cl)c4C)c3n2)cc1 | · | -0.51 | -5 | 50 | -48 | · | · | · | · | · | ·
COc1ccc(O)c(-c2[nH]ncc2C(=O)c2ccccc2C)c1 | -0.47 | · | 7 | 13 | -21 | · | · | · | · | · | ·
CC(=O)Nc1nc(C)c(Oc2cccc(C(F)(F)F)c2)c(=O)[nH]1 | · | -0.054 | · | · | -1 | · | · | · | · | · | ·
C=CCN(c1ccccc1C(=O)O)S(=O)(=O)c1ccc(C)cc1 | 1.2 | 0.25 | -1 | -6 | 2 | · | · | · | · | · | ·
COc1ccc(C(=O)CSC2=C(C#N)C3(CCCCC3)C(C#N)=C(N)N2)cc1 | 0.12 | -2.9 | 11 | 58* | -10 | 0.0073 | 0.0052 | 0.034 | 0.0064* | 0.016* | 0.011
CC(C)CC(=O)Nc1nnc(SCC(=O)NCc2ccc3c(c2)OCO3)s1 | 1.3 | 0.22 | 4 | -11 | -1 | · | · | · | · | · | ·
CC(=O)c1c(N2CCCCC2)nc(=S)n(Cc2ccccc2)c1C | -0.84 | 0.12 | 19 | 2 | 3 | · | · | · | · | · | ·
S=C(N/N=C/c1cccs1)NC1CC2CCC1C2 (centres undefined) | · | 19* | · | · | 29 | 0.017* | 0.066* | 0.038 | 0.027* | ? | 0.016*
COc1ccc(N2CCN(C(=O)NC34CC5CC(CC(C5)C3)C4)CC2)cc1 | -0.012 | -0.056 | 21 | 15 | -16 | · | · | · | · | · | ·
CCCn1c(O)c(N=Nc2ccc3ccccc3n2)c2ccccc21 | 0.37 | -5* | 18 | -7 | -67 | 0.01 | 0.011* | 0.03 | 0.0087* | 0.021 | 0.011
O=C(NNC(=O)c1cccc(Br)c1)Nc1ccc(Cl)cc1 | 0.19 | 0.45 | 8 | -1 | -24 | · | · | · | · | · | ·
CCOC(=O)N1CCN(C(=S)NC(=O)C23CC4CC(CC(C4)C2)C3)CC1 | 0.038 | 5.9* | 4 | 4 | 7 | 0.01 | 0.03* | 0.037 | 0.012* | ? | 0.011
COc1ccccc1-c1nnc(SCC(=O)Nc2nc(-c3ccccc3)cs2)n1C | · | -4* | 20 | 33 | 22 | ? | 0.0066 | 0.032 | 0.0035 | 0.015* | 0.011
c1ccc(OCc2nn3c(C4CCCCC4)nnc3s2)cc1 | -1.5 | -3.6* | 13 | -6 | 19 | 0.014 | 0.0035 | 0.024* | ? | 0.013* | 0.0093
COc1cc(N(C)C)c([N+](=O)[O-])cc1C(=O)NC(C)CNc1ccc([N+](=O)[O-])cc1Cl (centres undefined) | · | -1.2 | 4 | 31 | -74 | · | · | · | · | · | ·
SMILES | ROMK primary | Cl transport mod | WT yeast gro inh | L major viab | m-calpain inh | KCC2 secondary | KCC2 bumet counter | KCC2 sec2 | HEK counter1 | KCC2 ouabain | HEK293 Tl flux2
CCn1c(SCC(=O)Nc2cc(C)on2)nc2sc3c(c2c1=O)CCCC3 | · | 2.1 | -10 | 0 | -54 | · | · | · | · | · | ·
N#CC(C#N)=C(Nc1ccc(F)cc1)SCc1cccc(F)c1 | -0.37 | -5.1* | 53 | 38 | 18 | 0.005 | ? | 0.025* | ? | 0.014* | 0.0091*
Cc1sc2ncnc(NCCCN3CCCC3=O)c2c1C | -0.34 | 0.052 | -7 | -4 | 3 | · | · | · | · | · | ·
Cc1ccnc(NC2(C(F)(F)F)N=C3SCCN3C2=O)c1 (centres undefined) | -0.13 | -1.2 | -8 | -2 | 8 | · | · | · | · | · | ·
O=C1C(Cl)=C(Nc2ccc(O)cc2)C(=O)c2ccccc21 | · | -0.56 | · | · | 14 | · | · | · | · | · | ·
O=C(CSc1nnc(-c2cccs2)o1)N1CCc2ccccc21 | · | -0.93 | -8 | 2 | 0 | · | · | · | · | · | ·
S=c1[nH]nc(Nc2ccccc2Cl)s1 | 0.15 | -5.3* | 11 | 0 | 15 | 0.0041* | 0.0094* | 0.022* | 0.012* | 0.012* | 0.014*
COc1ccccc1N1CCN(C(=O)C2CCN(S(=O)(=O)c3ccc(Cl)cc3)CC2)CC1 | · | 0.093 | -5 | 14 | -30 | · | · | · | · | · | ·
Cc1ccc2oc(-c3ccc(C)c(NC(=O)Cc4cccs4)c3)nc2c1 | -0.033 | 0.32 | 14 | -4 | -78 | · | · | · | · | · | ·
C=CCN(CC=C)C(=O)c1ccccc1NC(=O)c1ccccc1C | · | 1.2 | -5 | -1 | 3 | · | · | · | · | · | ·
COc1cc(NC(=O)c2ccc(F)cc2)c(OC)cc1Cl | 0.99 | 0.55 | 5 | -2 | 14 | · | · | · | · | · | ·
O=[N+]([O-])c1ccc(NC2CCN(Cc3ccccc3)CC2)c([N+](=O)[O-])c1 | -1.5 | -5.2* | 13 | 22 | 18 | 0.006 | 0.0046 | 0.022* | 0.0073 | ? | 0.011
O=C(Nc1nc(-c2cccs2)cs1)c1ccc(Cl)s1 | · | 3.1* | 81* | 36 | 36 | 0.0085 | 0.015* | 0.028 | 0.0086* | 0.021 | 0.0098
COc1cc(OC)cc(C(=O)Nc2c(C)nn(-c3ccccc3)c2C)c1 | 0.93 | -0.9 | -2 | -6 | -23 | · | · | · | · | · | ·

Source: PubChem BioAssay (several laboratories)
